Shown are actives, neighbours in structure and some others; about 19% of the full set was active somewhere.
DT40 TDP1 CPT = qHTS for Inhibitors of human tyrosyl-DNA phosphodiesterase 1 (TDP1): qHTS in cells in presence of CPT | 420,000 compounds, 12% hits | Potency, µM (series often up to 46.2 µM), for inactives: at the top dose activity change, negative = growth inhibition, usual class: inhibitors | chicken DT40 Tdp1-/-;hTDP1 cells + 20 nM CPT, ATP luminescence, 48 h; note: potency is the fitted concentration of half-maximal effect; nearly all actives have a fitted effect of over 55% in size
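Cell growth measured by CellTiter-Glo luminescence after a minimum 48 h, 37 C compound exposure with 20 nM CPT in Tdp1-knockout DT40 cells stably expressing hTDP1, seeded 400/well; qHTS titration format.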
ELG1 DNA repair = qHTS screen for small molecules that inhibit ELG1-dependent DNA repair in human embryonic kidney (HEK293T) cells expressing luciferase-tagged ELG1; HEK293T ELG1-luciferase reporter, luminescence, 16 h; DNA damage induced by 5-fluorouridine; Potency, µM (series often up to 46.1 µM), without a hit: at the top dose activity change, negative = inhibition, usual class: inhibitors; 330,000 compounds, 2.3% hits; note: potency is the fitted concentration of half-maximal effect; nearly all actives have a fitted effect of over 55% in size
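In this reporter screen, reduction of luminescence relative to DMSO vehicle indicated activity. Compounds and 5-fluorouridine were added together to 2,000 cells per well, incubated for 16 hr at 37 °C, then developed with ONE-Glo.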
Giardia kill = Small Molecules that selectively kill Giardia lamblia: qHTS | Giardia lamblia trophozoite viability | activity change, % at 7.66 µM, hits read low | 340,000 compounds, 0.15% hits | AID 540267, 2011; in the data active = activity change below about -80%; inconclusive = between about -30% and that limit;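 note: parasites exposed to compound for two days anaerobically before the ATP read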
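Trophozoites 100 cells/well + cpd; 48 hrs, 37 deg C, anaerobic. ATPLite 1-Step added, 15-30 min RT, luminescence read (ATP-based viability).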
TDP1 cell noCPT = qHTS for Inhibitors of human tyrosyl-DNA phosphodiesterase 1 (TDP1): qHTS in cells in absence of CPT; DT40 Tdp1-/- hTDP1 cells, no CPT, ATP luminescence, 48 h; Potency, µM (titrated, usually from 46.2 µM), without a hit: top-dose activity change, negative = growth inhibition, usual class: inhibitors; 420,000 compounds, 15% hits; AID 686978, 2013; note: potency is the fitted concentration of half-maximal effect; nearly all actives have a fitted effect of over 55% in size
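Growth kinetics read by CellTiter-Glo luminescence after ≥48 hr at 37 °C. Cells: DT40 Tdp1-/- stably carrying human TDP1, 400 per well, compound exposure in the absence of CPT (DMSO vehicle).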
IL-1B inflam inh = qHTS for Inhibitors of Inflammasome Signaling: IL-1-beta AlphaLISA Primary Screen. THP-1 LPS/ATP IL-1B secretion, AlphaLISA, 16 h; active compounds read low. 360,000 compounds, 4.7% hits. activity change, % at 57.5 µM; in the data active = activity change below about -50%; inconclusive = mostly about -30% to -49%
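THP-1 cells pretreated 1 hr with compounds (up to 57.5 uM final), then stimulated with LPS (250 ng/mL final) plus ATP (1.25 mM final); secreted IL-1B measured by AlphaLISA after 16 hr, decreased signal indicating inhibition.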
TDP1 inh = qHTS Assay for Inhibitors of Tyrosyl-DNA Phosphodiesterase (TDP1). Potency, µM (highest dose often 130 µM), without a hit: at the highest dose activity change, negative = inhibition, actives largely listed as inhibitors. 350,000 compounds, 0.28% hits. recombinant TDP1, AlphaScreen DNA substrate cleavage; note: potency is the fitted concentration of half-maximal effect; nearly all actives have a fitted effect of over 40% in size
Target sequence (Q9NUW8 whole entry, looked up): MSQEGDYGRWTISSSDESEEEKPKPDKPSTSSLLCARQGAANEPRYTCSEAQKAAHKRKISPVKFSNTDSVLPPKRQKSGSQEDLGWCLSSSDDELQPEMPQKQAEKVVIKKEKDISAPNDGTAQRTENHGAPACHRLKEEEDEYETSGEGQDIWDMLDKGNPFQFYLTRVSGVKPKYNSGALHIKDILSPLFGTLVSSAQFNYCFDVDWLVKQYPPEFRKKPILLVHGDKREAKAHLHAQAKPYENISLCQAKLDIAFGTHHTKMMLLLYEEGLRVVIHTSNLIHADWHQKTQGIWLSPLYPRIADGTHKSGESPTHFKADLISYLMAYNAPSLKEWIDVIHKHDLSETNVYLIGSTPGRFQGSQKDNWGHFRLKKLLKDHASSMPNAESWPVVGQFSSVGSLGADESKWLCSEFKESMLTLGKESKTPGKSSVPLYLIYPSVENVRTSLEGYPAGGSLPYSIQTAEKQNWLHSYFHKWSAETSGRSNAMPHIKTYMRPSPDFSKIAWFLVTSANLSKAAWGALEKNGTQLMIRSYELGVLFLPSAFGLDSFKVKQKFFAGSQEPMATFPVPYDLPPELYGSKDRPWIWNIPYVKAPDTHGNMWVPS
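Steps: enzyme plus compound, 15 min RT; add biotin/phosphotyrosine-FITC oligonucleotide (15 nM final), react 5 min; add donor/acceptor beads (10 ug/ml final), 10 min; read AlphaScreen. Tdp1 at 1 nM final.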
Active calls of the source: *; ? = inconclusive; · = not tested or not shown; [ ] = dose if it differs, or a comment. Unless noted, calls come from the whole dose curve; as a rule, active = well fitted curve in the direction sought with a large enough effect; inconclusive = small, poorly fitted or top-dose-only effect, or another doubt; inactive = no such curve, though single readings can be large; an effect the other way counts as inactive or inconclusive. % is set by controls: 0 for no effect and ±100 for the full control effect.

SMILES	DT40 TDP1 CPT	ELG1 DNA repair	Giardia kill	TDP1 cell noCPT	IL-1B inflam inh	TDP1 inh
O=C(CNC(=O)c1nn(Cc2ccccc2)c(=O)c2ccccc12)Nc1ccc(F)c(F)c1F	-17.3%	?	-6.4	-28.9%	39.4	0.7%
COc1ccc(CNC(=O)Cn2c(=O)n3nc(-c4cccc(F)c4)nc3c3ccccc32)cc1OC	-4.3%	·	·	-7.4%	·	0.0%
COc1ccc(Nc2oc(-c3ccc(OC)cc3)nc2C#N)cc1	6.2%	?	1.3	-28.3%	-4.0	·
CCN(CC)C(=O)COc1ccc(/C(C)=N/NC(=O)c2ccccc2-n2cccc2)cc1	-14.6%	2.2%	6.0	?	-2.2	3.6%
COc1ccc(NC(=O)Cn2c(=O)oc3cc(S(=O)(=O)N4CCCCC4C)ccc32)cc1 (stereo not given)	18.4µM*	·	·	20.6µM*	·	0.0%
CN(CC(=O)NC(=O)NCc1ccccc1)CC(=O)Nc1ccc(Cl)c(Cl)c1	25.9µM*	18.3µM*	-20.5	?	-7.7	-2.5%
COCCCNC(=O)c1cc2c(-c3ccc(Cl)cc3)nn(C)c2s1	?	?	4.5	?	-0.4	1.3%
CCN(CC)S(=O)(=O)c1ccc(O)c(C(=O)OCC(=O)NC23CC4CC(CC(C4)C2)C3)c1	-2.8%	-8.6%	3.3	-22.1%	-5.7	1.3%
C=CCn1c(CCNC(=O)c2ccccc2F)nnc1SCC(=O)Nc1nc2ccccc2s1	-25.3%	?	-14.6	-15.2%	-12.9	3.6%
Cc1ccc(/C=N/n2c(-c3cccnc3)n[nH]c2=S)s1	-0.1%	21.6%	-10.4	-20.2%	-53.5*	5.5%
COc1cc(C2N=C(N)Nc3nc4ccccc4n32)ccc1OCCC(C)C (stereo not given)	23.1µM*	·	·	18.4µM*	·	0.6%
CCN(CC)S(=O)(=O)c1ccc(C(=O)NCCc2cc3c(OC)ccc(OC)c3[nH]c2=O)cc1	?	?	16.6	16.4µM*	48.5	5.9%
COc1ccc(NC(=O)C(C2CC2)n2c(=O)c(-c3cc4ccccc4[nH]3)nc3ccccc32)cc1 (stereo not given)	29.1µM*	·	·	?	?	·
CC(N)=Nc1ccc([N+](=O)[O-])cc1	-10.3%	17.0%	-8.7	-2.8%	5.8	-5.8%
Cc1ccc(CNc2ncnc3ccc(-c4ccc5c(c4)OCO5)cc23)o1	·	·	·	·	·	3.2%
Cc1ccc(-c2csc(NC(=O)C3=NN(c4ccccc4)C(=O)CC3)n2)cc1	?	13µM*	-29.3	?	0.0	3.4%
COc1ccccc1OCC(=O)Nc1cccc(N(C)S(C)(=O)=O)c1	-0.4%	5.2%	-15.5	-18.3%	-8.7	4.7%
COc1ccc(C(=O)/C=C/c2cn(CC(O)CN(CC(C)C)CC(C)C)c3ccccc23)cc1OC (stereo not given)	·	·	-4.8	·	·	0.0%
CCCN(CC(=O)Nc1ccccc1C)C(=O)c1sc2ccccc2c1Cl	-20.3%	6.2%	1.8	?	-6.7	0.2%
CC(=O)c1cccc(NC(=O)C2C3C=CC(C3=C(c3ccccc3)c3ccccc3)C2C(=O)O)c1 (stereo not given)	-10.7%	14.4%	-25.4	-27.3%	10.8	-5.5%
COc1ccc(COCCN2CCN(S(=O)(=O)c3ccc(C)cc3)CCC2=O)cc1	20.6µM*	-13.0%	?	?	-11.1	6.1%
CCOC(=O)C1C(C(C)=O)=C(c2ccccc2)c2ccccc2N1S(=O)(=O)C(F)(F)F (stereo not given)	?	-10.0%	-20.6	?	35.3	-3.8%[56.1 µM]
COc1cc(/C=C/C(=O)N2CCCCC2=O)cc(OC)c1OC	2.99µM*	·	·	3.76µM*	·	-3.1%[56.1 µM]
COc1ccc(-c2cc(C(F)(F)F)n3nc(C(=O)NCCCn4ccnc4)cc3n2)cc1	-29.7%	?	5.1	?	-59.3*	-0.5%
COc1ccc(Cn2c(-c3ccc(C)cc3)nc3c(c(=O)c4ccccc4n3C)c2=O)cc1	14.6µM*	?	-22.0	?	0.6	·
SMILES	DT40 TDP1 CPT	ELG1 DNA repair	Giardia kill	TDP1 cell noCPT	IL-1B inflam inh	TDP1 inh
Cc1cc[n+](-c2[nH]c(=O)sc2/C=N/N=C(\[O-])CCn2c3ccccc3c3ccccc32)cc1	3.3%	14.3%	-6.9	16.4%	16.5	4.7%
O=C(CCCN1C(=O)C(c2ccccc2)Oc2cccnc21)Nc1ccccc1C(F)(F)F (stereo not given)	-17.1%	·	·	1.5%	·	-2.6%
CC(C)CC(COCc1cccc(Cl)c1)N1CCN(C(=O)c2cccc(C(F)(F)F)c2)CCC1=O (stereo not given)	?	-11.9%	8.7	?	-15.7	-5.3%
Cc1c(C(=O)NCCSCc2c(F)cccc2Cl)cnn1-c1ccc(Cl)cc1	?	?	-8.8	?	·	0.0%
COc1ccc(OC(C)C(=O)NCc2nc(-c3cccc(C)c3)no2)cc1 (stereo not given)	?	·	·	?	·	7.4%
CC(C)Nc1nc(Nc2ccccc2Cl)c2sccc2n1	23.1µM*	·	·	23.1µM*	-62.9*	·
Nc1ccn([C@@H]2O[C@H](CNCc3cc(Br)ccc3OCc3ccccc3)[C@@H](O)[C@H]2O)c(=O)n1	-1.7%	·	·	-4.7%	-29.7	·
Cc1cc(C(=O)Nc2ccccc2-c2nc(CNC(=O)C3(C)CCCCC3)c(C)o2)c(C)o1	-9.7%[9.04 µM]	·	·	1.8%	·	·
CC(NC(=O)C12CC3CC(CC(C3)C1)C2)C(=O)N/N=C/C1=C(N2CCOCC2)C(=C\c2ccccc2)/CC1 (stereo not given)	?	-7.3%	5.9	20.6µM*	-23.1	9.1%
CCC(Cc1ccccc1)NC(=O)c1ccc2nc(N3CCC(C)CC3)sc2c1 (stereo not given)	20.6µM*	·	·	10.3µM*	·	0.0%
C=CC(=O)N1C/C(=C/c2ccccc2)C(=O)/C(=C\c2ccccc2)C1	0.731µM*	·	25.7	0.731µM*	-102.6*	·
CCC(=O)[C@@H](C)[C@@H](OC(C)=O)[C@H](C)C[C@@H](C)[C@H]1OC(=O)C[C@@]2(O)CC=C(C)C(O2)C(C)=CCCC[C@H](O[C@H]2C[C@@H](OC(N)=O)[C@H](OC(C)=O)[C@@H](C)O2)C=C[C@H](C)C[C@H]1C	?	·	·	2.91µM*	18.3	·
COc1cc(/C=C/C(=O)N2CCCc3ccccc32)cc(OC)c1OC	?	8.2µM*	3.2	?	17.9	0.6%
CCCN(Cc1ccccc1)C(=S)Nc1cccc(C(F)(F)F)c1	?	-6.6%	-24.3	?	-1.7	-4.6%
Cc1cccc2nc(-c3cccc(NS(=O)(=O)c4ccccc4)c3)cn12	?	·	·	23.1µM*	·	·
CCCNC(=O)c1cc(C2CCCCN2C(=O)c2cc(C(C)(C)C)nn2C)on1 (stereo not given)	20.6µM*	·	·	18.4µM*	19.2	·
CCN1C(=O)[C@@H]2[C@@H](c3ccc(-c4ccc(Cl)c(Cl)c4)c(OC)c3)N3CCC[C@@]3(C(=O)OC)[C@@H]2C1=O	8.2µM*	?	3.6	9.2µM*	-17.7	6.9%
Clc1ccccc1-c1nnc(-c2ccc3c(c2)OCO3)o1	?	?	-24.5	?	14.8	3.7%
C=CCn1c(O)c(C2=c3ccccc3=NC2=O)c2ccccc21	?	-14.2%	-12.8	4.11µM*	-0.2	·
O=C(Nc1cccc(-c2cnc3ccccc3n2)c1)c1cccc(NC(=O)c2ccco2)c1	6.51µM*	10.3µM*	-24.7	14.6µM*	59.8	-5.6%
Cc1ccc(-c2nc3c4ccccc4n(Cc4cccc(Cl)c4)c(=O)n3n2)cc1	-11.0%	·	·	?	·	7.4%

Compound activity (PubChem)
